# Measured values reported in PubChem BioAssay AID652128 (Broad Institute, 2013).
# The other results are listed elsewhere or left out. Inconclusive results are not listed. The source made the active and inactive calls.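 Rule for the calls: active = fitted half-maximal concentration for signal loss at or below twice the highest dose tested, in every separate run (actives reach about 64 µM in these data); inconclusive = runs disagree, or flat partial signal loss, or poor fit; inactive = the rest.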
# Experiment: DNA binders displacing acridine orange – biochemical, fluorescence polarization, cherry-pick, artefact control for RAD52 inhibitor project, dose response (AID 652128)
# Settings: Salmon sperm DNA/acridine orange FP displacement, DNA binding
Structure (SMILES),outcome,AC50
Cc1cc2oc3ccc(NCCC4CCCN4C)cc3c(=O)c2cc1C (stereo unspecified),inactive,
CCN(CC)CCCNC(=O)c1cc2c(=O)[nH]c3ccc(C)cc3c2s1,,49.6 µM (active)
CN(Cc1ccccc1F)c1cc2c(c3c1ccn3C)C1CCC2O1 (stereo unspecified),inactive,
CN1CCN(c2nc(Nc3ccc(O)cc3)nc3ccccc23)CC1,inactive,
O=C1CCC(C(=O)OCC(=O)Nc2ccc(OC(F)F)cc2)=NN1,inactive,
CC(=O)Nc1ccc(CNc2nc(NCCN(C)C)nc3cc(-c4ccccc4)sc23)cc1,inactive,
CCN(CC)CCC(c1ccc2c(c1)OCO2)c1c(OC)cc(OC)c2c(-c3ccccc3)cc(=O)oc12 (stereo unspecified),inactive,
CCN(CC)CCn1c2ccc(Cl)cc2c2nc(C)sc21,inactive,
NC(N)=Nc1nc(-c2ccccc2)c2cc(Cl)ccc2n1,inactive,
O=C(/C=C/c1cn(-c2ccccc2)nc1-c1ccc2c(c1)OCCO2)NCCCN1CCOCC1,inactive,
C[C@H]1CN([C@@H](C)CO)C(=O)CCCn2nncc2CO[C@@H]1CN(C)C(=O)Nc1ccc(N2CCN(C)CC2)cc1,inactive,
CCN1CCN(CCNC(=O)c2ccc(/C=C3/Sc4ccccc4N(Cc4cccc(C)c4)C3=O)cc2)CC1,inactive,
CN1CCN(C2Cc3ccc(Cl)cc3Sc3ccc(F)cc32)CC1 (stereo unspecified),inactive,
COc1ccc(CC(N)c2csc(NC(=O)Nc3ccc(C(C)C)cc3)n2)cc1 (stereo unspecified),inactive,
Cc1ccc(C(=O)N/C(=C/c2ccc(-c3cccc([N+](=O)[O-])c3)o2)C(=O)NCCCN(C)C)cc1,inactive,
Nc1ccc(OCC(O)C[n+]2ccc(CCS(=O)(=O)[O-])cc2)cc1 (stereo unspecified),inactive,
CCCCCCCCCCOC(=O)Cn1c(COc2ccc(C)cc2)[n+](C)c2ccccc21,inactive,
COc1ccc2[nH]c3c(C)c4cc[n+](C)cc4c(C)c3c2c1,,4.3 µM (active)
CN(C)CCN1CCN(c2cc(-c3cccc(Cl)c3)nc3ccnn23)CC1,inactive,
CCN(CC)CCN(C(=O)c1ccc2c(c1)CCCC2)c1nc2c(OC)cccc2s1,inactive,
COc1ccc2sc(N(CCCN(C)C)C(=O)c3ccc(S(=O)(=O)N(C)C4CCCCC4)cc3)nc2c1,inactive,
Cn1ccc(=Nc2ccc(NC(=O)c3ccc(N=c4ccn(C)c5ccc([N+](=O)[O-])cc45)cc3)cc2)cc1,inactive,
CCC1CCCCN1CCCNC(=O)c1cc2c(Cl)nc3ccccc3c2s1 (stereo unspecified),,49 µM (active)
CCN(CC(=O)Nc1ccc(NC(C)=O)cc1)C(=O)C1CC(=O)N(c2ccc3c(c2)OCCO3)C1 (stereo unspecified),inactive,
CN(C)CCNC(=O)c1ccc(Cl)c2cc3ccccc3nc12,,13.1 µM (active)
CC(=O)c1cccc(-c2cnc3c(NC=O)cc(-c4ccc(N5CCN(C)CC5)cc4)cn23)c1,inactive,
